{"source": "PubChem BioAssay", "note": "Activity calls are given as the source filed them.", "data": [{"assay": "cell viability in Huh7 cells, primary screen, cytotoxicity control for HCV replication inhibitor project, CellTiter-Glo luminescence, basal, 48 h (AID 1143);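 further: Huh7 hepatoma cells carrying a hepatitis C replication reporter with no stimulus; test concentration not given here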", "details": "Huh7 HCV replicon, higher = more signal, called active from +8 up or from −8 down", "values": [{"compound": "CC(C)C[C@@H]1NC(=O)[C@H]2C[C@@H](C(=O)NCCCCCCNC(=O)CS)[C@@H](c3cccc(OCCO)c3)N2C1=O", "z-score": "0.263 (inactive)"}, {"compound": "CC(C)NC(=O)[C@@]1(Cc2ccccc2I)c2ccccc2C(=O)N(Cc2ccccc2)[C@H]1c1ccc(CO)cc1", "z-score": "-2.05 (inactive)"}, {"compound": "O=C1O[C@H](c2ccccc2)[C@H](c2ccccc2)N2[C@H]1[C@@H](C(=O)N1CCN(c3ncccn3)CC1)[C@]1(C(=O)Nc3ccccc31)[C@H]2c1ccc(OCCO)cc1", "z-score": "-5.5 (inactive)"}, {"compound": "COc1ccc(CCNC(=O)[C@@]2(Sc3ccc(C)cc3)CC(=O)N(Cc3ccccc3Cl)[C@@H]2c2ccc(CO)cc2I)cc1", "z-score": "-2.2 (inactive)"}, {"compound": "CN(C)C(=O)[C@]1(CCC(=O)OC(C)(C)C)N=C(c2ccc(OCCCO)cc2)O[C@@H]1c1ccccc1N=[N+]=[N-]", "z-score": "-1.61 (inactive)"}, {"compound": "CC(=O)NCCCC[C@@H]1NC(=O)[C@@H]2C[C@H](C(=O)NCCCCN(C)C)[C@H](c3ccc(O)cc3)N2C1=O", "z-score": "0.0068 (inactive)"}, {"compound": "COc1c(C)cc(-c2cc3c(c(-c4ccc(Oc5ccccc5)cc4)n2)[Si](C(C)C)(C(C)C)OC3)cc1C", "z-score": "-0.0304 (inactive)"}, {"compound": "CC(C)CNC(=O)[C@@]1(c2ccc([N+](=O)[O-])cc2)CC(=O)N(CC23CC4CC(CC(C4)C2)C3)[C@@H]1c1ccc(CO)cc1", "z-score": "-4.7 (inactive)"}, {"compound": "Cc1ccc(F)cc1S(=O)(=O)N[C@@H]1CCN(Cc2ccc(-c3ccccc3)cc2)C1", "z-score": "-6.41 (inactive)"}, {"compound": "CC(C)(C)OC(=O)CC[C@]1(C(=O)N2CCCCC2)N=C(c2ccc(OCCCO)cc2)O[C@H]1c1ccccc1N=[N+]=[N-]", "z-score": "-2.48 (inactive)"}, {"compound": "COC(=O)c1ccc(C(O)C2C=CC3C(=O)N(C)C(=O)C3N2NC(=O)OC(C)(C)C)o1", "note": "(stereo not given)", "z-score": "0.534 (inactive)"}, {"compound": "CCCCCCCCCCC(O)C1C=CC2C(=O)N(Cc3ccccc3)C(=O)C2N1n1cnnc1", "note": "(stereo not given)", "z-score": "-4.02 (inactive)"}, {"compound": "CCOC(=O)C1=CC[C@@H](c2ccccc2)N(S(=O)(=O)c2ccc(C)cc2)[C@H]1C(=O)OCC", "z-score": "-4.23 (inactive)"}, {"compound": "CCCNC(=O)[C@@]1(c2ccc([N+](=O)[O-])cc2)CC(=O)N(CC23CC4CC(CC(C4)C2)C3)[C@@H]1c1ccc(CO)cc1", "z-score": "-5.17 (inactive)"}, {"compound": "COCCOC(=O)N1C(=O)[C@@]2(c3ccccc31)[C@H](C(=O)NC[C@H](O)c1ccccc1)[C@H]1C(=O)O[C@H](c3ccccc3)[C@H](c3ccccc3)N1[C@@H]2c1ccc(OCCO)cc1", "z-score": "-3.37 (inactive)"}, {"compound": "CCCCC=C[C@@H](NC(=O)c1ccco1)c1ccccc1", "z-score": "-1.08 (inactive)"}, {"compound": "CC(=O)NCCCC[C@@H]1NC(=O)[C@H]2C[C@@H](C(=O)NCCCCCC[N+](C)(C)C)[C@@H](c3cccc(OCCO)c3)N2C1=O", "z-score": "-2.49 (inactive)"}, {"compound": "O=C(CS)NCCCCCCNC(=O)[C@H]1C[C@H]2C(=O)NCC(=O)N2[C@H]1c1ccc(O)cc1", "z-score": "0.0181 (inactive)"}, {"compound": "COC(=O)[C@@]1(Cc2ccc(OC)cc2)[C@H]2c3cc(C(=O)N(C)C)n(Cc4c(OC)[nH]cc(C)c4=O)c3C[C@H]2CN1C(=O)c1ccccc1", "z-score": "-0.857 (inactive)"}, {"compound": "CS(=O)(=O)CCOC(=O)C1=CC(c2ccc(CO)cc2)=CC(C2CC2)N(Cc2cc3c(cc2Br)OCO3)C=C1C(=O)OCCS(C)(=O)=O", "note": "(stereo not given)", "z-score": "-3.38 (inactive)"}, {"compound": "C=CCOC(=O)[C@H]1[C@@H]2C(=O)O[C@@H](c3ccccc3)[C@@H](c3ccccc3)N2[C@@H](c2ccc(OCCOC(=O)[C@@H]3C[C@@H]4C(=O)N5CCC[C@H]5C(=O)N4[C@@H]3c3ccc(O)cc3)cc2)[C@]12C(=O)Nc1ccccc12", "z-score": "-0.496 (inactive)"}, {"compound": "O=C1O[C@@H](c2ccccc2)[C@@H](c2ccccc2)N2[C@@H](c3ccccc3OCCO)[C@]3(C(=O)Nc4ccc(C#CC5(O)CCCCCC5)cc43)[C@@H](C(=O)Nc3nc4ccccc4s3)[C@H]12", "z-score": "-5 (inactive)"}, {"compound": "COCC(=C=CC[C@@H](O)c1ccc(CO)o1)CCO", "z-score": "-3.6 (inactive)"}, {"compound": "CC(C)CNC(=O)[C@@H]1c2ccccc2C(=O)N(Cc2cc(C(F)(F)F)cc(C(F)(F)F)c2)[C@H]1c1ccc(CO)cc1", "z-score": "-1.51 (inactive)"}, {"compound": "C=CCOC(=O)[C@H]1[C@@H]2C(=O)O[C@@H](c3ccccc3)[C@@H](c3ccccc3)N2[C@@H](c2ccc(OCCOC(=O)[C@@H]3C[C@@H]4C(=O)NCC(=O)N4[C@@H]3c3ccc(O)cc3)cc2)[C@]12C(=O)Nc1ccccc12", "z-score": "-0.987 (inactive)"}]}]}
